# Bioassay records: PubChem, National Center for Advancing Translational Sciences (NCATS)
# The full list was thinned out, with hits kept by preference.
# AmpC inh no detg = inhibitors of E. coli AmpC beta-lactamase without detergent. AID 485341. AmpC nitrocefin hydrolysis, absorbance 480 nm, 0.0001% Triton. actives 0.52% (n = 330,000). Potency, µM (series often up to 57.1 µM), usual class: inhibitors; also: nearly all actives have a fitted effect of over 20% in size
# Target sequence (P00811 whole entry, looked up): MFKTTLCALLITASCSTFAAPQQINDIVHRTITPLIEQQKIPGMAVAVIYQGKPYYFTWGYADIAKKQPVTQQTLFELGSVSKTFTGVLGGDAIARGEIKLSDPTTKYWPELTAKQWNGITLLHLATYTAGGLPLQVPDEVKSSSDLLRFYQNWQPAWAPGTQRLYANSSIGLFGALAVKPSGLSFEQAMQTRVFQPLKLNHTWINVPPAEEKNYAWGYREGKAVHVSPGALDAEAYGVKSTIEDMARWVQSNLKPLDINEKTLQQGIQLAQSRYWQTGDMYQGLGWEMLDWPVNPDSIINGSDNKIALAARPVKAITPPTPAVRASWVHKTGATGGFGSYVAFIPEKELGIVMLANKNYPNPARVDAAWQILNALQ
#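 AmpC (5.3 nM in the dispensed reagent) in 20 mM phosphate pH 7.0 with 0.01% (detergent screen) or 0.0001% Triton X-100 was preincubated with compounds for 15 min at room temperature. Nitrocefin was then added from an 800 uM solution, and hydrolysis was followed at 480 nm.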
# Shiga inhibitor = inhibitors of Shiga toxin in Vero cells; Vero cells, Shiga toxin protein synthesis inhibition reporter; AID 2315; actives 9.2% (n = 290,000); inhibition, % at 38.7 µM; in the data active = inhibition mostly above about 28%, no sharp cut-off; inactive = mostly below about 43%
# Cycloheximide cs = counter-screen hit for Shiga toxin inhibitors, cycloheximide; cell reporter, cycloheximide protein synthesis inhibition counterscreen; max response, %; actives 12% (n = 300,000); AID 2314; in the data active = max response mostly above about 13%, no sharp cut-off; inactive = mostly below about 14%; also: read at 38.3 µM for the half of the compounds with a filed dose
# AMA1 RON2 block = inhibitors of Plasmodium falciparum AMA1-RON2 interaction. Potency, µM (top dose mostly 58.2 µM), usual class: inhibitors. actives 0.2% (n = 360,000). AlphaScreen AMA1-biotinylated RON2 peptide binding; also: nearly all actives have a fitted effect of over 45% in size
#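 AMA1 (3D7) with his tag at 25 nM final met compounds first, then biotinylated RON2 peptide at 25 nM; detection used donor plus acceptor beads, 10 µg/mL apiece, read by AlphaScreen after 30 min at room temperature.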
# SARS PLpro yeast = SARS-CoV PLP inhibition in yeast; S. cerevisiae expressing SARS-CoV PLpro, growth rescue; Potency, µM (highest dose often 32.9 µM), most hits filed as activators; AID 485353; actives 0.19% (n = 330,000); calls by dose curve; also: nearly all actives have a fitted effect of over 55% in size
# AmpC inh detg = AmpC beta-lactamase inhibition with detergent present | P00811 | AmpC hydrolysis of nitrocefin, absorbance 480 nm, 0.01% Triton | Potency, µM (highest dose often 114 µM), actives largely listed as inhibitors | actives 0.041% (n = 370,000) | AID 485294; also: nearly all actives have a fitted effect of over 25% in size
#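 20 mM phosphate pH 7.0 + 0.01% (detergent screen) or 0.0001% Triton X-100; 5.3 nM AmpC reagent; cpd preinc 15 min RT; nitrocefin (800 uM stock) to start; A480 q20 s × 4 min; Activity was normalised to no-enzyme and no-compound control wells.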
# A number is an active result; . = inactive; ? = inconclusive; / = no result given; + = active, no number. Unless noted, calls follow the shape of the dose curve; as a rule, active = well fitted curve in the direction sought with a large enough effect; inconclusive = small, poorly fitted or top-dose-only effect, or another doubt; inactive = no such curve, though single readings can be large; an effect the other way counts as inactive or inconclusive.
SMILES,AmpC inh no detg,Shiga inhibitor,Cycloheximide cs,AMA1 RON2 block,SARS PLpro yeast,AmpC inh detg
S=C(NCc1ccc(Cl)c(Cl)c1)Nc1ccc2c(c1)OCO2,.,.,.,.,.,?
c1ccc(CNc2nc(-c3cccnc3)nc3ccccc23)cc1,.,.,.,.,.,.
O=C(Nc1ccccc1F)C1CCN(S(=O)(=O)c2ccc3c(c2)CCCN3C(=O)C2CCC2)CC1,/,/,/,/,/,.
CCCn1c(=O)c2ccccc2n2c(SCc3nnc(-c4ccccc4Br)o3)nnc12,.,.,.,.,.,.
S=C(NCc1ccco1)Nc1ccc(Br)cn1,.,.,11.0,.,.,.
COc1cc(C(=O)N/N=C/c2ccc(OC(=O)c3ccccc3Cl)c(OC)c2)ccc1O,.,.,.,.,.,.
O=C(Nc1ccc(Cl)cc1)Nc1ccc2c(c1)OCO2,.,79.8,76.4,.,.,.
Cc1cc2c(c(=O)o1)C1(C(=O)N(C)c3ccccc31)C(C#N)=C(N)O2 (centres undefined),.,.,.,.,.,.
O=C(CN1CCN(c2ccccc2)CC1)N1CCc2ccccc21,.,.,.,.,.,.
COc1ccccc1CN1CCN(Cc2nc(-c3ccccc3)no2)CC1,.,98.9,34.9,.,.,.
O=C(CSC1=NCCS1)c1ccc(Cl)cc1,.,.,.,.,.,.
COCCCNC(=O)c1cc2cc([N+](=O)[O-])cc(OC)c2oc1=O,.,.,.,.,.,.
CC1=NN(C(N)=S)C(=O)C1N=Nc1ccc(C)c(Br)c1 (centres undefined),.,59,36,.,.,?
CC(=O)c1c(C)oc2c1C(=O)c1ccccc1C2=O,.,.,.,.,.,.
COc1ccccc1-n1c(-c2ccc(C)cc2)nc2ccccc2c1=O,.,47.6,28.5,.,.,.
Cc1ccc(OCC(=O)Nc2ccc3nc(SCC(=O)N4CCc5ccccc54)sc3c2)cc1,/,/,/,/,/,.
O=C(CSc1nnc(-c2cccs2)o1)c1cccs1,.,88.1,92.8,.,.,.
CC1=NN(C(N)=S)C(=O)C1N=Nc1cccc(C(=O)O)c1 (centres undefined),.,.,.,.,.,.
O=C(Nc1nc2ccccc2[nH]1)c1ccc(OC(F)F)cc1,.,59,19,.,.,.
COC(=O)c1ccc(NS(=O)(=O)N(C)C)cc1,.,.,.,.,.,.
O=C(c1cnn(-c2ccccc2)c1)c1ccc2ccccc2c1O,.,.,15,.,.,.
CC1=N/C(=C\c2ccccc2Cl)C(=O)O1,/,/,/,.,/,/
COC(=O)c1nnn(-c2ccc(Cl)cc2)c1C(=O)OC,/,/,/,/,/,.
O=C(CNCc1cccs1)Nc1ccc(OC(F)(F)F)cc1,.,82,20,.,.,.
CC(=O)C1=C(C)NC(SCC(=O)Nc2nc3ccccc3s2)=C(C#N)C1c1ccc(Cl)cc1 (centres undefined),.,.,21.6,.,.,.
SMILES,AmpC inh no detg,Shiga inhibitor,Cycloheximide cs,AMA1 RON2 block,SARS PLpro yeast,AmpC inh detg
O=C(Nc1ccc(Cl)c(S(=O)(=O)N2CCCCC2)c1)c1cnccn1,.,/,/,.,.,?
COCCCNC(=S)NNC(=S)Nc1ccc(F)cc1F,.,54,44,.,.,.
CCN(C(=O)COC(=O)CNS(=O)(=O)c1ccc(C)cc1)C1CCS(=O)(=O)C1 (centres undefined),/,/,/,.,/,/
CN(C)S(=O)(=O)c1cccc(NC(=O)COC(=O)c2cc(=O)c3ccccc3o2)c1,.,.,.,.,.,.
COC(=O)C(Cc1ccc(OC(=O)c2ccccc2C)cc1)N1Cc2ccccc2C1=O (centres undefined),.,+,32.8,.,.,.
C=CCN1C(=O)C(=O)N(Cc2nc3ccccc3s2)C1=O,.,77,34,.,.,.
CCOC(=O)c1[nH]c2c(c1C)C(=O)CC(c1ccc(F)cc1)C2 (centres undefined),?,.,.,.,.,?
CC(C)(C)C1(C)OC(=O)C(=Cc2ccc(OCC(=O)Nc3ccccc3)cc2)C(=O)O1 (centres undefined),.,58.8,17.6,.,.,?
Cc1ccccc1-c1nnc(SCc2ccccc2F)o1,.,87,58,.,.,.
Cc1ccccc1-c1nnc(SCc2ccccc2)o1,.,84,32,.,.,.
CCC(CC)C1C(C#N)=C(N)Oc2n[nH]c(-c3ccccc3)c21 (centres undefined),.,.,.,.,.,.
CC(=O)Nc1ccc(S(=O)(=O)Nc2nc3ccc(C)cc3s2)cc1,.,.,.,.,.,.
CC(C)CC(c1nnnn1CCc1ccccc1)N1CCN(C(=O)c2ccco2)CC1 (centres undefined),.,.,.,.,.,?
CCN(CC)c1ccc(/C=N/OC(C)C(=O)Nc2ccc(C)cc2)cc1 (centres undefined),.,.,.,?,.,?
COc1ccc(/C(N)=N/OC(=O)CSc2ccc(C)cc2)cc1,.,.,.,.,.,.
O=C(COC(=O)c1ccc2ncsc2c1)Nc1ccc(OC(F)(F)F)cc1,.,/,/,.,.,/
Cc1ccc(C)c(NS(=O)(=O)c2cc(C(=O)Nc3ccccc3-c3ccccc3)ccc2C)c1,.,.,.,.,.,.
CCOC(=O)CNC(=O)CSc1nnc(NC(=O)c2ccc(C)cc2)s1,.,.,.,.,.,.
C/C(=N\OCC(=O)NC12CC3CC(CC(C3)C1)C2)c1cc2ccccc2o1,.,.,17.5,.,.,.
COc1cccc(N=c2oc3ccccc3cc2-c2nc3ccccc3[nH]2)c1,.,63,38,.,.,?
O=C(Nc1cccc(C(=O)O)c1)/C(=C\c1ccc2c(c1)OCO2)NC(=O)c1ccc(Br)o1,.,45.4,16.4,.,.,.
O=C(Nc1ccncc1)c1ccccc1F,.,.,.,.,.,.
CCOc1ccc(/C=C2/C(=O)N(c3ccc(OC)cc3)C(=S)N2CC(=O)OC)cc1OCC,.,12,30,.,.,.
COC(=O)c1ccc(N=Nc2c(C)[nH]n(-c3ccccc3)c2=O)cc1,.,.,.,?,.,.
CCOC(=O)c1cnc2ccc(OCC)cc2c1NCCCN1CCOCC1,.,.,17.6,.,.,.
COC(=O)c1ccc(N=NN2CCCCCC2)cc1,.,88,79,.,.,?
Cc1ccc(C(=O)NCCc2c[nH]c3ccccc23)c(C)c1,.,87.2,79.5,.,.,.
